Experiment [1] addresses Sphingosine kinase 1 (Homo sapiens) (UniProt Q9NYA1). The note with it: at 1 µM.
Experiment [2] deals with T1, Sphingosine kinase 2 (Homo sapiens) (UniProt Q9NRA0).
T1 sequence (whole entry): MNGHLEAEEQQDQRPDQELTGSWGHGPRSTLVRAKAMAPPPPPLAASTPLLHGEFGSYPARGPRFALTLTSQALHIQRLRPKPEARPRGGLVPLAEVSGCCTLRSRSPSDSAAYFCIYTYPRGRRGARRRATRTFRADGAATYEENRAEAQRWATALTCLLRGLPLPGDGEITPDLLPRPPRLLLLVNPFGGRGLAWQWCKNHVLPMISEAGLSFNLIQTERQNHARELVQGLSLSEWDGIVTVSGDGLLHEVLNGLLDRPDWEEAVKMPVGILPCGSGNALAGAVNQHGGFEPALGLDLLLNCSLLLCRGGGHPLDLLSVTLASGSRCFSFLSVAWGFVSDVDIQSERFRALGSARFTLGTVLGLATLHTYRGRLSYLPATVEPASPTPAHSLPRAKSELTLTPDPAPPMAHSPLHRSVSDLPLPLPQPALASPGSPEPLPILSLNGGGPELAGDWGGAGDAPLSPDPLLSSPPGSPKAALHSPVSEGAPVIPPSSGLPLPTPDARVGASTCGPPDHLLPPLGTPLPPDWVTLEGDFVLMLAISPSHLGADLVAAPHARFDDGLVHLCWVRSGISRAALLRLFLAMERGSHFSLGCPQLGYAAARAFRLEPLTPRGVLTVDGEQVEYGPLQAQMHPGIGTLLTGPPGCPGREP
The note with it: at 0.1 µM.

The target in experiment [3] is T1, Sphingosine kinase 2 (Homo sapiens). The note with it: at 1 µM.
Experiment [4] has as its target Casein kinase II subunit alpha (Homo sapiens) (UniProt P68400). The note with it: at 0.1 µM.
Experiment [5] shares this target. To be noted: at 1 µM.
For experiment [6], the target named is T2, Inhibitor of nuclear factor kappa-B kinase subunit alpha (Homo sapiens) (UniProt O15111).
T2 sequence (whole entry): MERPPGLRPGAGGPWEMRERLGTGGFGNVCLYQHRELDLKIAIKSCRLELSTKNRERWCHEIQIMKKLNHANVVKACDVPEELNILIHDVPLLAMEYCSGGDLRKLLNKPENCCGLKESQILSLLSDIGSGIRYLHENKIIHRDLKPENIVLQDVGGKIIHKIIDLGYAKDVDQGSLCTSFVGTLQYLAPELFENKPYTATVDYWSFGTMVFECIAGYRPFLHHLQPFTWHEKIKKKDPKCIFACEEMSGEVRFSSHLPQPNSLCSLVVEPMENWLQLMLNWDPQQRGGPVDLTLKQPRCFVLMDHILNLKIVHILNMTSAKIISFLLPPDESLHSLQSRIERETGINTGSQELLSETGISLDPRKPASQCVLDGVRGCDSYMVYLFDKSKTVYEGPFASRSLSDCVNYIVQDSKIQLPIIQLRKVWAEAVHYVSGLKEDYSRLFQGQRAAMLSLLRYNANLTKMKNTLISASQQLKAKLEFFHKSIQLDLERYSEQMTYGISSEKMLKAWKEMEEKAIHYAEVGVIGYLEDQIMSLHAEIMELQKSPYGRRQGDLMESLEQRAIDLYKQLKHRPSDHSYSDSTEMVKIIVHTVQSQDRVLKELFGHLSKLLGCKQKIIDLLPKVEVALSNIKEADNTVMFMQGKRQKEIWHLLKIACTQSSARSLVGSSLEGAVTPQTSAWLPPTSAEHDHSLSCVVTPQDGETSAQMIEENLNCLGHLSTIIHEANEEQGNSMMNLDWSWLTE
To be noted: at 0.1 µM.

Experiment [7] has as its target T2, Inhibitor of nuclear factor kappa-B kinase subunit alpha (Homo sapiens). The note with it: at 1 µM.
In experiment [8] the target is T3, Inhibitor of nuclear factor kappa-B kinase subunit beta (Homo sapiens) (UniProt O14920).
T3 sequence (whole entry): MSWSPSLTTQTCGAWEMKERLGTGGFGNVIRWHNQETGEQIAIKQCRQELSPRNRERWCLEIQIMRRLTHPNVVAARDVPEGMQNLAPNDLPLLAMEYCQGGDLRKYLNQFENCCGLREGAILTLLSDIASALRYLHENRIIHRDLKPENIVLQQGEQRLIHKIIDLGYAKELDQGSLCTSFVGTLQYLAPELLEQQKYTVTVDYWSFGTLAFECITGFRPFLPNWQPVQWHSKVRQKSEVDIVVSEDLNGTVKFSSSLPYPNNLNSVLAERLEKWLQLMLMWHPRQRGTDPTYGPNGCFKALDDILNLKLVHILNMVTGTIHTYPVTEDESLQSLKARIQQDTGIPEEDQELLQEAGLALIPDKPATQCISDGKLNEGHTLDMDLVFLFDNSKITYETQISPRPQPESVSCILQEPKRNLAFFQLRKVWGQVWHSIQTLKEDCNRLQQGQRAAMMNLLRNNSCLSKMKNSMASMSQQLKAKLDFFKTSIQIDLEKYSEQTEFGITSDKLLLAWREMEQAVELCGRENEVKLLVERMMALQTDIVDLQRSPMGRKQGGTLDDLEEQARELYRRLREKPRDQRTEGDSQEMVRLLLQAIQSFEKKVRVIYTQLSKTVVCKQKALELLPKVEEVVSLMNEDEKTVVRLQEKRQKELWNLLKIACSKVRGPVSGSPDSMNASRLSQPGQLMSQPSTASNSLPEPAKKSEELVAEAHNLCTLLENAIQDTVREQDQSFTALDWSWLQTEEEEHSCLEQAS
To be noted: at 0.1 µM.

The target in experiment [9] is T3, Inhibitor of nuclear factor kappa-B kinase subunit beta (Homo sapiens). To be noted: at 1 µM.
In experiment [10] the target is T4, Inhibitor of nuclear factor kappa-B kinase subunit epsilon (Homo sapiens) (UniProt Q14164).
T4 sequence (whole entry): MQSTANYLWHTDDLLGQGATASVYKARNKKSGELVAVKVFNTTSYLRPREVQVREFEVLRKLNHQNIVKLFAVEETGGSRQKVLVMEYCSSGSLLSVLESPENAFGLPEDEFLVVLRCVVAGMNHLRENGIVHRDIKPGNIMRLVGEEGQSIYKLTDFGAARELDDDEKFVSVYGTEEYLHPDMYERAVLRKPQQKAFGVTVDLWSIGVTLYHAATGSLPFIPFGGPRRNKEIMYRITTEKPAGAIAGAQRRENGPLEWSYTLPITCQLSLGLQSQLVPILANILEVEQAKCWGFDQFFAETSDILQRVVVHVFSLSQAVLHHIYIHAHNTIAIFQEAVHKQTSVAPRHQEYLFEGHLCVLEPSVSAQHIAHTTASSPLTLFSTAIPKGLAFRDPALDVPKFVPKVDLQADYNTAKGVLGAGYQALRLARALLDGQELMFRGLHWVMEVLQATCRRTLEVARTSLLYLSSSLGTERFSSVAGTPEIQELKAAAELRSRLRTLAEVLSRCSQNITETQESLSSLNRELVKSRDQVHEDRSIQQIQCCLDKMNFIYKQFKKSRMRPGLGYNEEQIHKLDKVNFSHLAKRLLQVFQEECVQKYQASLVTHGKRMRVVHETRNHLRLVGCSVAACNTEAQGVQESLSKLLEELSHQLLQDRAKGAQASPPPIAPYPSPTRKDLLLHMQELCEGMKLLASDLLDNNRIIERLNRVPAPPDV
The note with it: at 0.1 µM.

Experiment [11] addresses T4, Inhibitor of nuclear factor kappa-B kinase subunit epsilon (Homo sapiens). To be noted: at 1 µM.
Experiment [12] addresses T5, Serine/threonine-protein kinase Nek1 (Homo sapiens) (UniProt Q96PY6).
T5 sequence (whole entry): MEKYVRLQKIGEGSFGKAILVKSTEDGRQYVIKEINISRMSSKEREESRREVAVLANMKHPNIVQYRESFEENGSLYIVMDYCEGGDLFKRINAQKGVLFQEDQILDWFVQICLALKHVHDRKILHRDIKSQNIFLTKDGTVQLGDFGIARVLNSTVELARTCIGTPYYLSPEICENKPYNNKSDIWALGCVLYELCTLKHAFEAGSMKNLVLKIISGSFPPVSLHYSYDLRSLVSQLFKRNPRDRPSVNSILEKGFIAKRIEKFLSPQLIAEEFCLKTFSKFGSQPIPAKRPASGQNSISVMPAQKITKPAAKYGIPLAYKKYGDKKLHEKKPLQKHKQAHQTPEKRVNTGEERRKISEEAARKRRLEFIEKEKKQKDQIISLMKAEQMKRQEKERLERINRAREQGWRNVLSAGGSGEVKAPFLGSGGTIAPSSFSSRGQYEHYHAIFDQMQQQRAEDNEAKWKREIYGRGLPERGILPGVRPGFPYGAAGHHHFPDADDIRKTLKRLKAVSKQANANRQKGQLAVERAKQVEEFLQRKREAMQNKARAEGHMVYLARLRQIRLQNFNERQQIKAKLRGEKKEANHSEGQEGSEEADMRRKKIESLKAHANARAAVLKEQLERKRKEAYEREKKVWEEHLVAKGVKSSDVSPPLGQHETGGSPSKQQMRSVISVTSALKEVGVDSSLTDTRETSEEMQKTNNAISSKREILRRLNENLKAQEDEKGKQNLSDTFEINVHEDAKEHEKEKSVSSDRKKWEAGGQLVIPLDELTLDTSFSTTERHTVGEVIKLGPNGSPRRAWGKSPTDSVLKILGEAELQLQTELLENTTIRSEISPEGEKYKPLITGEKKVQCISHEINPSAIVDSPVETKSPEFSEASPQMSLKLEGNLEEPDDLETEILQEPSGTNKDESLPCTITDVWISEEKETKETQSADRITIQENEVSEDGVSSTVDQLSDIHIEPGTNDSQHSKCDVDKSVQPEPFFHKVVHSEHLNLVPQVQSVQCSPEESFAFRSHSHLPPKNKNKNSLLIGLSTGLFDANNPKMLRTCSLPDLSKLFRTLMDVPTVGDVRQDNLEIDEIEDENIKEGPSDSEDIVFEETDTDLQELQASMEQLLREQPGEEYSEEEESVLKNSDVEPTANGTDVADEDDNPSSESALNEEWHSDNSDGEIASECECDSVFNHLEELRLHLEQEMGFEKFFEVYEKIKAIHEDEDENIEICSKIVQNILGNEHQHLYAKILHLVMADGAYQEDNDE
The note with it: at 0.1 µM.

The target in experiment [13] is T5, Serine/threonine-protein kinase Nek1 (Homo sapiens). To be noted: at 1 µM.
The target in experiment [14] is T6, Serine/threonine-protein kinase Nek2 (Homo sapiens) (UniProt P51955).
T6 sequence (whole entry): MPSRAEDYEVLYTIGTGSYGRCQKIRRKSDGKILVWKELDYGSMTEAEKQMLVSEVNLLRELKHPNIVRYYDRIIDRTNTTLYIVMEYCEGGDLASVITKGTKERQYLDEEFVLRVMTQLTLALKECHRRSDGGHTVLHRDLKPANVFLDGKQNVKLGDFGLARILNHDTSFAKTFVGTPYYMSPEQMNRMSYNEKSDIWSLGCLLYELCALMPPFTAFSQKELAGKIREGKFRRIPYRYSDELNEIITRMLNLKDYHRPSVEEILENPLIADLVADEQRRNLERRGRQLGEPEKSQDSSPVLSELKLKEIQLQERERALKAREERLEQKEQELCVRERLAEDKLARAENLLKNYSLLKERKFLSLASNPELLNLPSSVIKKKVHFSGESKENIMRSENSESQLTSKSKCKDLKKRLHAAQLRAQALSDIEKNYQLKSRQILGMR
The note with it: at 0.1 µM.

Experiment [15] concerns the target T6, Serine/threonine-protein kinase Nek2 (Homo sapiens). The note with it: at 1 µM.
The target in experiment [16] is Serine/threonine-protein kinase Nek6 (Homo sapiens) (UniProt Q9HC98). The note with it: at 0.1 µM.
Serine/threonine-protein kinase Nek6 (Homo sapiens), sequence (Q9HC98 whole entry): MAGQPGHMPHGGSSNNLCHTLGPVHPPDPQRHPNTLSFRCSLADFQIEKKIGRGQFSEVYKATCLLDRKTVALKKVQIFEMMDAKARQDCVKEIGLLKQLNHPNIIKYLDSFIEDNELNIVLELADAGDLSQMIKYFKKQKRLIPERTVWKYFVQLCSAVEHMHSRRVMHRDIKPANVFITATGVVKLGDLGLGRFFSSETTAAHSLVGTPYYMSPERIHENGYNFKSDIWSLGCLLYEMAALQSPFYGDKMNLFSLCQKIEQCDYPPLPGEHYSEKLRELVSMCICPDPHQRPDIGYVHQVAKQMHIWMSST
Experiment [17] has the same target. To be noted: at 1 µM.
Experiment [18] addresses Serine/threonine-protein kinase Nek7 (Homo sapiens) (UniProt Q8TDX7). The note with it: at 0.1 µM.
Experiment [19] has the same target. The note with it: at 1 µM.
For experiment [20], the target named is T7, Serine/threonine-protein kinase Nek9 (Homo sapiens) (UniProt Q8TD19).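 Note: reported value is the mean percent inhibition of NEK9.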
T7 sequence (whole entry): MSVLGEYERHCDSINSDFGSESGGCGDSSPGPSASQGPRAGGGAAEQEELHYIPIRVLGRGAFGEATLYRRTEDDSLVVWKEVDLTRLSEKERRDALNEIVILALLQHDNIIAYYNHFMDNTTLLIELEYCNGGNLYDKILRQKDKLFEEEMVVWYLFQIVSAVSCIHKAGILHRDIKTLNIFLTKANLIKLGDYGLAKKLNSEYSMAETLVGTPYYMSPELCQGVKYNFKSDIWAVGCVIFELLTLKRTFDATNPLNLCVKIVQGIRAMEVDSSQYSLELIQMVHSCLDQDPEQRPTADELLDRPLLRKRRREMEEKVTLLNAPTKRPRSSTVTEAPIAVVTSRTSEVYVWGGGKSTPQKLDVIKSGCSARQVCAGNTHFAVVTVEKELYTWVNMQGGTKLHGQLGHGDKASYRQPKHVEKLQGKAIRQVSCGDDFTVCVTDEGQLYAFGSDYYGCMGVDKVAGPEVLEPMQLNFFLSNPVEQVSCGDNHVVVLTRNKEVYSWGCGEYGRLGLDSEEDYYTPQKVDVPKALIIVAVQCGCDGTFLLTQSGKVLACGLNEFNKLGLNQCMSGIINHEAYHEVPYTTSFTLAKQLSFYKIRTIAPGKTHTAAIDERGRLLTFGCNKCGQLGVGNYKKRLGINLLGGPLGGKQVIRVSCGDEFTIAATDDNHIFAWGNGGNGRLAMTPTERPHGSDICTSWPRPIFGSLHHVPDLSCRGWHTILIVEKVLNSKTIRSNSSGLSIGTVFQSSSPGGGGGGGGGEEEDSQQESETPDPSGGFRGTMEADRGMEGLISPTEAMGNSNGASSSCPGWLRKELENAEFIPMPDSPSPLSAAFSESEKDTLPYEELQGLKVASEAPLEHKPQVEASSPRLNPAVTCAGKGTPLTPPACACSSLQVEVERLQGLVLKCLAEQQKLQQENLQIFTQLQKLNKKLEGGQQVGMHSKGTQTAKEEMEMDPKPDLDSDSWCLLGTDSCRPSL
The note with it: at 0.1 µM.

Casein kinase II subunit alpha (Homo sapiens), sequence (P68400 whole entry, looked up): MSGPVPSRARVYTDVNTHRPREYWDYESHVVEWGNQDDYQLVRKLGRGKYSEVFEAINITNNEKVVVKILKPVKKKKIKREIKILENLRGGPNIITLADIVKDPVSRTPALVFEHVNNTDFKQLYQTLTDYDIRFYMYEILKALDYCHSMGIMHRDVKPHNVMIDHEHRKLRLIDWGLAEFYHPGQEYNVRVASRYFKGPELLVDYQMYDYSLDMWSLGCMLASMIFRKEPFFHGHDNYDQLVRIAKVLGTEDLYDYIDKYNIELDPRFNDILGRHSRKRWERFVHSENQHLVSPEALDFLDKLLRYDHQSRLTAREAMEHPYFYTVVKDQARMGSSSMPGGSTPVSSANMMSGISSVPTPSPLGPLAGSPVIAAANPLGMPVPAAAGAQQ
Serine/threonine-protein kinase Nek7 (Homo sapiens), sequence (Q8TDX7 whole entry, looked up): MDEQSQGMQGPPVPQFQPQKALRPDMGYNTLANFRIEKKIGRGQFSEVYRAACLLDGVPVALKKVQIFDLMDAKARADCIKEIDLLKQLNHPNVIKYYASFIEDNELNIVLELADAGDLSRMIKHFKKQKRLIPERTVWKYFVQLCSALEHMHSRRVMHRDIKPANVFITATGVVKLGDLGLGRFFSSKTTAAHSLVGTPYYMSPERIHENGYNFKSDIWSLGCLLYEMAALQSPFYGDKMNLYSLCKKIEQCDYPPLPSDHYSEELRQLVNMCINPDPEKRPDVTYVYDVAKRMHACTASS
Sphingosine kinase 1 (Homo sapiens), sequence (Q9NYA1 whole entry): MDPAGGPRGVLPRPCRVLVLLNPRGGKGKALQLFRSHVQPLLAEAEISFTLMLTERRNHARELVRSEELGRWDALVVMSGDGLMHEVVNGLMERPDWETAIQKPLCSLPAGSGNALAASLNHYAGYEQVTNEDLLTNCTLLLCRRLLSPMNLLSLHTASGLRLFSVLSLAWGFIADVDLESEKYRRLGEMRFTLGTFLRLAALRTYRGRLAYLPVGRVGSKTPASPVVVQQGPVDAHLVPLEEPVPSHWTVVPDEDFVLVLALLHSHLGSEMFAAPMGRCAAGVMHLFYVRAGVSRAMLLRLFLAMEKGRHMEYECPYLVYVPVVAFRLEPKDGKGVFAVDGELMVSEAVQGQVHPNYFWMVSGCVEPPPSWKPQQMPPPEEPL

With `CNC(=O)c1cc(-c2ccc(F)cc2)cc(-c2ccc(S(=O)(=O)N3CCCC3)cc2)c1N`, the inhibition (as a rule, the change of the read-out against control, counted positive when it falls) was -1.82% in experiment [1]; -0.5% in experiment [2]; -0.63% in experiment [3]; 15.5% in [4]; 3.05% in experiment [5]; 7.04% in [6]. In addition, the inhibition in experiment [7] worked out at 4.67%; in experiment [8], 5.48%; in [9], 5.18%; in experiment [10], 2.88%; in experiment [11], 3.73%; in experiment [12], 1.09%. Also, the inhibition in experiment [13] worked out at 2.25%; in experiment [14], 4.19%; in [15] it was 2.55%; in experiment [16], 3.41%; in [17] it was 2.7%; in [18], 3.41%. For the same compound, the figures for the inhibition in experiment [19] and in [20] were 7.48% and 5.37%, respectively.

For the origin of these results see ChEMBL document CHEMBL1961873, “Compounds: GSK PKIS; Assays: Nanosyn kinase panel” (2012).
